Only some compounds are listed: those with a hit (about 4.7% of all), similar ones and a draw of the others.
UBC9 SUMO inh – inhibitors of in vitro SUMOylation cascade, primary screen, biochemical, HTRF, uHTS. SUMO-conjugating enzyme UBC9 (Homo sapiens), P63279. HTRF SUMOylation assay, SAE1/SAE2 + UBC9. inhibition, % at 35 µM. 290,000 tested, 0.36% active; in the data active means inhibition above about 50%, passing the limit was not always enough; inconclusive means no clear call, values can overlap the other calls
Target sequence (P63279 whole entry, looked up): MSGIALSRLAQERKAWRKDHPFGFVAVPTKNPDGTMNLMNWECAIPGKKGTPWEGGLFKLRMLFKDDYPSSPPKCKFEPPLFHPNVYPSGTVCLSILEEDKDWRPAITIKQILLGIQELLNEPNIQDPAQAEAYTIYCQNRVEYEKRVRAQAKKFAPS
eIF4H FP inh – human eIF4H binding inhibitors, primary screen, translation initiation inhibitor project, biochemical, uHTS, fluorescence polarization; eIF4H fluorescence polarization binding assay; 290,000 tested, 0.94% active; Eukaryotic translation initiation factor 4H (Homo sapiens), Q15056; AID 2012, 2009; inhibition, % at 35 µM;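 further: calls also rest on retests at 20 µM and on dose response follow-up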
Efflux pump mplx – inhibitors of Candida efflux pumps in yeast, primary screen, S. cerevisiae, Nile Red, multiplex | S. cerevisiae Candida pump triplex | inhibition, % at 10 µM | 330,000 tested, 0.44% active | AID 485275, 2010;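 active means plate passing quality check with inhibition over a set limit, or well fluorescence over plate mean plus 4 SD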;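 further: Nile Red retained in pooled yeast measured as flow cytometry median fluorescence; 0% = buffer negative control and 100% = Enniatin B positive control; higher means more Nile Red kept so more efflux inhibition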
PABP1 MLLE inh – inhibitors of PABP1 MLLE–PAM2 peptide binding, primary screen, biochemical, fluorescence polarization, FITC-PAM2, GST-MLLE; Polyadenylate-binding protein 1 (Homo sapiens), P11940; inhibition, % at 20 µM; 360,000 tested, 0.36% active; in the data active means inhibition above about 35%, passing the limit was not always enough;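 further: plate controls were DMSO wells with GST-MLLE for no effect and wells lacking GST-MLLE protein for full effect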
ALR H2O2 inh – inhibitors of human ALR sulfhydryl oxidase, primary screen, biochemical, H2O2 detection, HRP-luminol luminescence, single point; inhibition, % (no concentration beside the values); purified ALR, DTT oxidation; FAD-linked sulfhydryl oxidase ALR (Homo sapiens), P55789; 290,000 tested, 3.8% active;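 active means mean replicate inhibition above about 79%, with every replicate also reaching it, limit read from the data; inconclusive means only one of the two criteria met; inactive means mean below limit and not every replicate reaching it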
Target sequence (P55789 whole entry, looked up): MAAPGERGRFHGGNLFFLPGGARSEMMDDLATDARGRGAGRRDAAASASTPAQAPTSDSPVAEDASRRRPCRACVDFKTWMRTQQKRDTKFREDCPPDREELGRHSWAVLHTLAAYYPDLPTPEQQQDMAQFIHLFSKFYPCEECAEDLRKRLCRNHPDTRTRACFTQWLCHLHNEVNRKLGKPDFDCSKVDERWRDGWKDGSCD
PABP FP inh – PABP poly(A) RNA binding inhibitors, primary screen, biochemical, fluorescence polarization, uHTS. Polyadenylate-binding protein 1 (Homo sapiens), P11940. inhibition, % at 35 µM. 290,000 tested, 1% active. AID 2014, 2009;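 further: calls also rest on retests at 20 µM and on dose response follow-up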
* marks the source's active call; other numbers are inactive results; i = inactive; ? = inconclusive; . = no result given; + = active, no number. Unless noted, how the calls were made is not given here.

SMILES | UBC9 SUMO inh | eIF4H FP inh | Efflux pump mplx | PABP1 MLLE inh | ALR H2O2 inh | PABP FP inh
COC(=O)c1ccc(CN2CCc3ccccc32)cc1 | 2 | -12 | 0 | 16 | 98* | 11
COc1ccc(C(=O)/C=C/c2ccc(O)cc2)cc1 | 16 | -6 | 0 | -26 | 98* | -5
Cc1cccc(NC(=O)COC(=O)c2cc3ccccc3oc2=O)c1 | 4 | 12 | 0 | 1 | 1 | -5
O=c1cc2c(=O)oc3cc(O)c(O)oc3c2c(O)c1O | 89 | 92* | . | 30 | . | 96*
CC(C)(C)c1cc(-c2n[nH]c(=S)n2-c2ccccc2F)n[nH]1 | -1 | 0 | 0 | -3 | 91* | 2
COc1ccc(N(C)S(=O)(=O)c2cccc(C(=O)Nc3cccc(C(=O)NC4CC4)c3)c2)cc1 | . | . | 0 | 0 | 94* | .
CC(=O)N1CCN(c2ccc(NCc3ccc(-c4ccc(Br)cc4)o3)cc2)CC1 | . | . | 0 | -17 | 63 | .
Cc1c(/C=N/Nc2ccc(F)cc2)c(O)n(C)c(=O)c1C#N | 16 | 81 | 0 | 4 | -2 | 37*
O=[N+]([O-])c1ccc(CSc2nc3ccccc3[nH]2)cc1 | -1 | -5 | 0 | -74 | . | 72*
CN(C)/N=C/C=C1\CC/C(=C\c2ccc(Br)cc2)C1=O | 20 | 67* | 0 | -55 | . | 83*
COc1ccc(CCCNC(=O)C2Cc3c(-c4ccc(NC(C)=O)cc4)ccnc3O2)cc1 (stereo unspecified) | . | . | . | 9 | . | .
CC(C)[C@H](NC(=O)c1ccccc1F)C(=O)OCCN1C(=O)c2ccccc2C1=O | . | . | 0 | -1 | -2 | .
Cn1c(O)c(C2=c3ccccc3=NC2=O)[nH]c1=S | -18 | 10 | 0 | -2 | 0 | 1
COCCN(CCOC)Cc1c(O)ccc2c3c(c(=O)oc12)CCC3 | 40 | -8 | 0 | 9 | 5 | -2
CC(=O)c1ccc(NC(=O)CSc2ccc(-c3sc(C)nc3C)nn2)cc1 | -5 | -3 | 0 | 18 | 99* | 2
COc1ccc(CNc2nc3ccccc3n2C(C)C)c(O)c1 | 5 | 0 | 0 | 2 | 99* | 10
COc1ccc(C2C=C(c3ccc(Cl)cc3)Nc3nc(NC(C)=O)nn32)cc1 (stereo unspecified) | 27 | 38 | 0 | . | 53 | 56
O=C1C(NS(=O)(=O)c2ccccc2)=C(N2CCN(c3ccc(F)cc3)CC2)C(=O)c2ccccc21 | 29 | 14 | 0 | 16 | -22 | 20
COc1ccc(C)cc1NC(=O)CSc1nnc(-c2ccccn2)n1Cc1ccco1 | -3 | 6 | 0 | -11 | 1 | -1
Cc1ccc(S(=O)(=O)N/N=C/c2ccc(C(=O)O)cc2)cc1 | 30 | -12 | 0 | -33 | 5 | -2
CCN(CC)c1ncnc2c1[nH]c1ccccc12 | 18 | 72* | 0 | -13 | . | +
Cc1cc(C(=O)Nc2cccc(C(=O)O)c2)c(C)o1 | 10 | 2 | 0 | -8 | 9 | 0
CCC1=C(OC(=O)N(CC)CC)N2C(=O)OC(=NCC(=O)OC)[C@]2(Cc2ccccc2)[C@H]2C1=CC[C@H]1C(=O)NC(=O)[C@H]12 | -4 | -2 | 0 | -2 | . | 5
CCOc1ccc(C2C3=C(CCCC3=O)Nc3ccc4ncccc4c32)cc1 (stereo unspecified) | -8 | -7 | 0 | 10 | -22 | 7
Cc1ccc2cc3cc(C(=O)NCCN4CCOCC4)oc3nc2c1 | 33 | 11 | 0 | 0 | 6 | 5
SMILES | UBC9 SUMO inh | eIF4H FP inh | Efflux pump mplx | PABP1 MLLE inh | ALR H2O2 inh | PABP FP inh
C=C(C)C(=O)Nc1cccc(C2=NOC3(C2)C[C@@H](C(N)=O)N(C(=O)/C=C/CC)C3)c1 (stereo partly specified) | -6 | 84* | 0 | 2 | . | 56*
C(=N\Nc1nc2ccccc2[nH]1)/c1ccncc1 | 8 | 0 | 0 | -72 | 98* | -13
COc1ccccc1NC(=O)CSC1=NC(=O)C(Cc2ccccc2)C(=O)N1 (stereo unspecified) | 12 | -1 | 0 | 5 | 99* | 13
CN1CCN(CCCNC(=O)c2ccc(CSCc3cccc(Cl)c3)o2)CC1 | 4 | -11 | 0 | . | 43 | 7
Cc1ccc(C(=O)CC(=O)COc2ccc(Cl)cc2C)cc1 | 4 | 4 | 0 | 4 | -6 | 3
C=Cc1cnc([N+](=O)[O-])n1C | . | . | . | 5 | . | .
COc1ccc(Cl)cc1NC(=O)CSc1sc2c(O)cc(=O)[nH]c2c1C#N | 20 | 29 | 0 | -17 | 99* | 22
CC1(OC(=O)CCc2ccccc2)C(=O)C=C2C=C(c3ccc(C#N)cc3)N(C3CCCCC3)C=C2C1=O (stereo unspecified) | 12 | 52 | 0 | 6 | -33 | 37*
Cc1ccc(NC(=O)CSCC#N)cc1 | 11 | 3 | 0 | 27 | 99* | -6
O=[N+]([O-])c1cc(CN2CCCC2)c2cccnc2c1O | 49 | 87* | 0 | 15 | -25 | 2
CCN(C(=O)COC(=O)c1ccc2c(=O)n3c(nc2c1)CCC3)C1CCS(=O)(=O)C1 (stereo unspecified) | 3 | 4 | 0 | -12 | -16 | -6
CC(=O)NC1(C(F)(F)F)N=C(c2ccccc2)NC1=O (stereo unspecified) | -12 | 4 | 1 | -7 | 1 | 3
NS(=O)(=O)c1ccc(NC(=S)NC(=O)/C=C/c2ccco2)cc1 | 36 | 85* | 0 | 4 | 4 | 4
CCN(CC)c1ccc(/C=N/NC(=O)Nc2ccccc2)cc1 | -13 | 4 | 0 | -16 | 34 | 0
COc1cccc(NC(=S)Nc2ccc(O)cc2)c1 | 25 | 5 | 0 | 14 | 99* | 10
CC1CCC(NC(=O)c2cccc(S(=O)(=O)N3CCOCC3)c2)CC1 (stereo unspecified) | . | . | . | -6 | . | .
COc1cccc(/C=C2/C(=O)NN(c3ccc(C)c(C)c3)C2=O)c1 | -1 | -9 | 0 | 21 | 99* | 1
CCCOc1ccc(C2CC(=O)Nc3cc(OC)c(OC)cc32)cc1 (stereo unspecified) | 18 | -2 | 0 | 5 | 11 | -3
COC(=O)c1nccnc1N | . | . | . | -2 | . | .
O=C(NNc1nc2ccccc2s1)c1ccccc1F | -3 | 5 | 0 | -97 | 97* | -1
COc1cc2c(cc1OC)[C@@H](NC(=O)COc1ccccc1)[C@H](OCc1ccccc1)C2 | . | . | 0 | -4 | . | .
COc1cc(Br)c(CNc2cc(C)ccc2C)cc1OC | 4 | 8 | 0 | 8 | . | 4
COc1cc(/C=N/NC(=O)C(N)=O)cc(OC)c1O | 0 | -10 | 0 | -5 | 99* | 2
O=C(Cn1nc(-c2ccc(F)cc2)ccc1=O)Nc1ccc2c(c1)OCCO2 | -6 | 5 | 0 | -2 | -4 | 7
COc1cc2ccc(=O)oc2cc1OCC(O)C(C)(C)O (stereo unspecified) | 18 | 9 | 0 | -1 | 5 | 11
